Common to all, as to assay: DAPPL (digital affinity profiling via proximity ligation, sequencing); 10 mM Tris-HCl pH 7.5, 50 mM NaCl, 1 mM DTT, 4% glycerol, room temperature, 30 min; GST-TFs on glutathione beads, 16-mer random dsDNA library, 0.1% formaldehyde crosslink after washing; high values mean tight binding
One test has as its target T1, FLI1 (Homo sapiens, UniProt Q01543 1-452).
T1 sequence: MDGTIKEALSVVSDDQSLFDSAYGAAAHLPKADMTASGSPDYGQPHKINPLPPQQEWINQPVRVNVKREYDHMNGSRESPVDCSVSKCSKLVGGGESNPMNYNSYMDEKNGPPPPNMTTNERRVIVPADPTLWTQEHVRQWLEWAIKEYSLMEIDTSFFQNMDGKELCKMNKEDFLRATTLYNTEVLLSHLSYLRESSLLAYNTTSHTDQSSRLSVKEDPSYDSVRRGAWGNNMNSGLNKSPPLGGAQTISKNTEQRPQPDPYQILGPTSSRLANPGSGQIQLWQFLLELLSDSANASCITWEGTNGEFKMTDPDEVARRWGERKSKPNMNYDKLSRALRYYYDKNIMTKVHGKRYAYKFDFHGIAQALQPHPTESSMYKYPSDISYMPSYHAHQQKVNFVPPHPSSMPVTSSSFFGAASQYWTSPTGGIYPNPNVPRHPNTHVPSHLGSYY
To be noted: protein: recombinant; tags: N-terminal GST; dsDNA, one strand shown. Put shortly:
(§1)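 Pools were built from human transcription factors expressed in yeast as GST fusions, captured on glutathione beads and DNA-barcoded, along with a tag-only sample. Incubation with 200 nmole of a 16-mer random double-stranded DNA library lasted 30 min at room temperature in Tris/NaCl/DTT/glycerol buffer, and was followed by washing, 0.1% formaldehyde crosslinking, proximity ligation, PCR amplification and Illumina NextSeq500 sequencing. Binding signal is the quotient of each hexamer's read frequency for a factor and its frequency for the tag-only sample.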

The target of another test is T2, ELK1 (Homo sapiens, UniProt P19419 1-428).
T2 sequence: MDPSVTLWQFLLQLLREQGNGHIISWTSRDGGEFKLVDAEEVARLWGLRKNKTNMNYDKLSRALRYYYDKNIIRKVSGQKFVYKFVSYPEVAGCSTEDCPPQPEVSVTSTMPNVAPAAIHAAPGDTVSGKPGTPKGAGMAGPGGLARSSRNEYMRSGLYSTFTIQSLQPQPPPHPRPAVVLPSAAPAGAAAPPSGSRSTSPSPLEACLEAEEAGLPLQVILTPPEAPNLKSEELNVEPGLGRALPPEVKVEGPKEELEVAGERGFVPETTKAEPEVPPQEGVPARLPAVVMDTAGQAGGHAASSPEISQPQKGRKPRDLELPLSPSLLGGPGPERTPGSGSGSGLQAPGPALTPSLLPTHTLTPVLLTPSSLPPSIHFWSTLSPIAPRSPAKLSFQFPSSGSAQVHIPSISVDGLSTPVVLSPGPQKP
To be noted: protein: recombinant; tags: N-terminal GST; dsDNA, one strand shown. In short, it runs like this:
as §1

A further test addresses T3, GABPA (Homo sapiens, UniProt Q06546 1-454).
T3 sequence: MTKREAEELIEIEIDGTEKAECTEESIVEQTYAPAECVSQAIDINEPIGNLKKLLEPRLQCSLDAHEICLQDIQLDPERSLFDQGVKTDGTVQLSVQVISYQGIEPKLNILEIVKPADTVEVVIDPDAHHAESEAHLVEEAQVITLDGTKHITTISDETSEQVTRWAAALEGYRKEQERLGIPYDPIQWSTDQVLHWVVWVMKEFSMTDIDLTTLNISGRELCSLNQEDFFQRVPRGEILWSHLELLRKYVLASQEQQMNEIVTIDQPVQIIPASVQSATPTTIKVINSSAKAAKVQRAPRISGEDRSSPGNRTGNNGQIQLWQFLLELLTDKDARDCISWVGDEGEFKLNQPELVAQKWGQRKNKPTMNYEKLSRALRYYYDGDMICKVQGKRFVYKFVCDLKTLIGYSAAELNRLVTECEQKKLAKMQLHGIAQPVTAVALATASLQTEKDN
The following applies: protein: recombinant; tags: N-terminal GST; dsDNA, one strand shown. In short, it runs like this: as §1

For the next test, the target named is T4, ERG (Homo sapiens, UniProt P11308 1-479).
T4 sequence: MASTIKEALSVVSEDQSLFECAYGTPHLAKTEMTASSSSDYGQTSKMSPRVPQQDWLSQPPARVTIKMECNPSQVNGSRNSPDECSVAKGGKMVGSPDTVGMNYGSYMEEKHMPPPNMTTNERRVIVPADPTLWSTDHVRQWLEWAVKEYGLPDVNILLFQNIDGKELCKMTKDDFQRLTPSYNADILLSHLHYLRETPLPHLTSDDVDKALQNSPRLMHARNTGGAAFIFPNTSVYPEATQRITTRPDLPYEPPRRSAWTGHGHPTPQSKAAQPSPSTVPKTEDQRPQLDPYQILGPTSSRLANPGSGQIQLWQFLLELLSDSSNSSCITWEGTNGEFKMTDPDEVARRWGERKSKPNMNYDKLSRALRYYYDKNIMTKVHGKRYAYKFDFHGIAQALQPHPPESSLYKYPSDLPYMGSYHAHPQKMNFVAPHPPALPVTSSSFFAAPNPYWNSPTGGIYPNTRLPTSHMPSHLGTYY
The following applies: protein: recombinant; tags: N-terminal GST; dsDNA, one strand shown. In short, it runs like this:
as §1

The next test deals with ELF1 (Homo sapiens, UniProt P32519 1-619). To be noted: protein: recombinant; tags: N-terminal GST; dsDNA, one strand shown. In short, it runs like this: as §1
Chain of ELF1 (P32519 whole entry): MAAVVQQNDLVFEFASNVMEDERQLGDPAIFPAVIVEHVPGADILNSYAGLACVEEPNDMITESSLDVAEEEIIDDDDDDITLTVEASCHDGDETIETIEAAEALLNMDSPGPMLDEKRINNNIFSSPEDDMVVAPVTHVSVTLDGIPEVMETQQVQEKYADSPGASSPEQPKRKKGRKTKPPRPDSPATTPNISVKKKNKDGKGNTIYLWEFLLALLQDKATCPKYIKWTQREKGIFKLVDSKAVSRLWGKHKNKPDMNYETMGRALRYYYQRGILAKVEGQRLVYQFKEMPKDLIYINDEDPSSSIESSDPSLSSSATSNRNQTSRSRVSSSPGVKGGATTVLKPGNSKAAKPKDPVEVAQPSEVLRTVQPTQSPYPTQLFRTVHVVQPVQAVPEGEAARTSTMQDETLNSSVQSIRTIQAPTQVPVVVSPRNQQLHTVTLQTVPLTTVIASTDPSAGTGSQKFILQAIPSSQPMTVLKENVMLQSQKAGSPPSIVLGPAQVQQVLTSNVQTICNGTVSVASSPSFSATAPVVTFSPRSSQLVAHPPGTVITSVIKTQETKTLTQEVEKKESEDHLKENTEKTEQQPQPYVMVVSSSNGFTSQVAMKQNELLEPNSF
Another test concerns the target T5, EHF (Homo sapiens, UniProt Q9NZC4 1-300).
T5 sequence: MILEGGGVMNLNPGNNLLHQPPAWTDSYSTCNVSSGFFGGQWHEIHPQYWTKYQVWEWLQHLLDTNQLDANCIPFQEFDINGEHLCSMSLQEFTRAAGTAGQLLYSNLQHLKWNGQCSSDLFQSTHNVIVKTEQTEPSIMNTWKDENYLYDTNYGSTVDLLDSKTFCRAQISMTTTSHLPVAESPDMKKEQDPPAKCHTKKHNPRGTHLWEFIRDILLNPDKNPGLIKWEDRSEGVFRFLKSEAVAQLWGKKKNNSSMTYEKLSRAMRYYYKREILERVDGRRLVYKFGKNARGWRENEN
To be noted: protein: recombinant; tags: N-terminal GST; dsDNA, one strand shown. Put shortly: as §1

The target in the next test is SPI1 (Homo sapiens, UniProt P17947 1-270). The following applies: protein: recombinant; tags: N-terminal GST; dsDNA, one strand shown. In short, it runs like this: as §1
The target in another test is SPIB (Homo sapiens, UniProt Q01892 1-262). To be noted: protein: recombinant; tags: N-terminal GST; dsDNA, one strand shown. Put shortly: as §1
Chain of SPIB (Q01892 whole entry): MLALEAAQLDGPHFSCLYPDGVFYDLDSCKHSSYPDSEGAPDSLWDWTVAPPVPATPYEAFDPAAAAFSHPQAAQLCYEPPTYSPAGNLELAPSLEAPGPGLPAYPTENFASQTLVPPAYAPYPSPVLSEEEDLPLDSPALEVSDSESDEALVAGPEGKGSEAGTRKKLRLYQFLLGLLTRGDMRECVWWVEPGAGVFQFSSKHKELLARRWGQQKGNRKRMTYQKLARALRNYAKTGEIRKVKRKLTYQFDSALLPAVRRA
The target of a further test is T6, ELK3 (Homo sapiens, UniProt P41970 1-407).
T6 sequence: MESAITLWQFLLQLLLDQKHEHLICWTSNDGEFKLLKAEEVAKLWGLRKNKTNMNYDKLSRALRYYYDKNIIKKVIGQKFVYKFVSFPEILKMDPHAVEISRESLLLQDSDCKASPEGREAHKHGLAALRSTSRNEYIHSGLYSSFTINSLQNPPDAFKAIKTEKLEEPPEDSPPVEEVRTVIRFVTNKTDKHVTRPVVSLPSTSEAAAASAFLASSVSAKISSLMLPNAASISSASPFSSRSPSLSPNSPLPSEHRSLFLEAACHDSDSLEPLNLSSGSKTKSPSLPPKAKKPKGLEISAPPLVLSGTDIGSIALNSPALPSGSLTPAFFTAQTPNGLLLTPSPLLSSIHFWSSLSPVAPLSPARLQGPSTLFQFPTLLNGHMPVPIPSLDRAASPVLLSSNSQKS
The following applies: protein: recombinant; tags: N-terminal GST; dsDNA, one strand shown. Put shortly: as §1

In another test the target is T7, FEV (Homo sapiens, UniProt Q99581 1-238).
T7 sequence: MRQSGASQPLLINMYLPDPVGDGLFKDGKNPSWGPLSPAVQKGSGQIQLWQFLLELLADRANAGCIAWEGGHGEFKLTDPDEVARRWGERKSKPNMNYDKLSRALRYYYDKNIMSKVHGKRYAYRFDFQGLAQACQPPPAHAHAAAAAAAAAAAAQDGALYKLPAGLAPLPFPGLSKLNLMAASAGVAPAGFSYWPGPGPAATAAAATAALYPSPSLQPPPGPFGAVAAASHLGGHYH
To be noted: protein: recombinant; tags: N-terminal GST; dsDNA, one strand shown. Put shortly: as §1

The target of another test is ETV5 (Homo sapiens, UniProt P41161 1-510). To be noted: protein: recombinant; tags: N-terminal GST; dsDNA, one strand shown. Put shortly: as §1
Chain of ETV5 (P41161 whole entry): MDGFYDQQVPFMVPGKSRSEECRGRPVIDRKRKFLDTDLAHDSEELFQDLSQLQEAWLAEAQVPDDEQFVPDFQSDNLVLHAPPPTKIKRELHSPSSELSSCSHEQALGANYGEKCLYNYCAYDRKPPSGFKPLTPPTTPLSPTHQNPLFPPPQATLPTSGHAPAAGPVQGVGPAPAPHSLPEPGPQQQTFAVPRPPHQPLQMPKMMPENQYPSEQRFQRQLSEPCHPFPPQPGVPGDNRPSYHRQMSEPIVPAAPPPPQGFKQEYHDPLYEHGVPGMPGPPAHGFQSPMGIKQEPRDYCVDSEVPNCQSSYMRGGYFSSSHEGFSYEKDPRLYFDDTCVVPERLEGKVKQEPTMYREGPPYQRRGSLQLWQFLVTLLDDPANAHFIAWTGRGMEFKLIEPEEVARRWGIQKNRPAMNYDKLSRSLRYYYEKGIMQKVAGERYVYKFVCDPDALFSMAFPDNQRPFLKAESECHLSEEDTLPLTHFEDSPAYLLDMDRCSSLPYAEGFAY
The next test addresses HSF1 (Homo sapiens, UniProt Q00613 1-529). The following applies: protein: recombinant; tags: N-terminal GST; chain copies: 3; dsDNA, one strand shown. Put shortly:
as §1

For a further test, the target named is T8, SPIC (Homo sapiens, UniProt Q8N5J4 1-248).
T8 sequence: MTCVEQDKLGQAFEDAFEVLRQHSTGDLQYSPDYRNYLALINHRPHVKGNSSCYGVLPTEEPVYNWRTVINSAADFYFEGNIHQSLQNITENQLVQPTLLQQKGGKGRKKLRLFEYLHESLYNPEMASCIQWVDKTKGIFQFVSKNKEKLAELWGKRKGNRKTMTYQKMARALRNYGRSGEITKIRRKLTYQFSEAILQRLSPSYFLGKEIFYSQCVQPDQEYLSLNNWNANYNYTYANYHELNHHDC
The following applies: protein: recombinant; tags: N-terminal GST; dsDNA, one strand shown. In short, it runs like this: as §1

In a further test the target is ELF4 (Homo sapiens, UniProt Q99607 1-663). The following applies: protein: recombinant; tags: N-terminal GST; dsDNA, one strand shown. Put shortly: as §1
Chain of ELF4 (Q99607 whole entry): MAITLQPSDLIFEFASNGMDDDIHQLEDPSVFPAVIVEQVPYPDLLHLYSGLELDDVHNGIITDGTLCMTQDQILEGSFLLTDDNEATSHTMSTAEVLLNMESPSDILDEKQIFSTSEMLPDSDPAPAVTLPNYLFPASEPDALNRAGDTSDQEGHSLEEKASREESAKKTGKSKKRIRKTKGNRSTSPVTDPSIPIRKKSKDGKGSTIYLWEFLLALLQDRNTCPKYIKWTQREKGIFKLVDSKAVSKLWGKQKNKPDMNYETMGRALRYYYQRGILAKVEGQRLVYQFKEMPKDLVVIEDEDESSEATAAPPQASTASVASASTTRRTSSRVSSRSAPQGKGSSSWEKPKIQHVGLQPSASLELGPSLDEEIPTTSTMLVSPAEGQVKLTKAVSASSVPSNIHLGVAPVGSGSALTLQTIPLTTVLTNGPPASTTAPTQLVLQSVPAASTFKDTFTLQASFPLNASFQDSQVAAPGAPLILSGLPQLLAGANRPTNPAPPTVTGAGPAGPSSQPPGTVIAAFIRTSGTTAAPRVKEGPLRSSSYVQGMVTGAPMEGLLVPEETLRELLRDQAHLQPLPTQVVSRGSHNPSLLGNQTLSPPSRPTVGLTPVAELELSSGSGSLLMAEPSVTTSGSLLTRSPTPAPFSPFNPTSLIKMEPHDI
The target in a further test is T9, ELK4 (Homo sapiens, UniProt P28324-2 1-405).
T9 sequence: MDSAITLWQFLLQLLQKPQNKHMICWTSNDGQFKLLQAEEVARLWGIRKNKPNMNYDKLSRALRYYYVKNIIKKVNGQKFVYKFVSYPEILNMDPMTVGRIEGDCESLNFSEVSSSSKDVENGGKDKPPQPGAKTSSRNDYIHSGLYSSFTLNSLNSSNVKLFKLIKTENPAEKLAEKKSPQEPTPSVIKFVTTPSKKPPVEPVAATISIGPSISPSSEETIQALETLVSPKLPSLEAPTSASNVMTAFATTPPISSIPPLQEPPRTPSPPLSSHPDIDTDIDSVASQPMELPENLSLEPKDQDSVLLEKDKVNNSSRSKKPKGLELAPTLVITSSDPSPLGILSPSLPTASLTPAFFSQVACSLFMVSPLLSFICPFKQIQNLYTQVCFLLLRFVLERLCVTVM
To be noted: protein: recombinant; tags: N-terminal GST; dsDNA, one strand shown. Put shortly:
as §1

For the next test, the target named is T10, ETV2 (Homo sapiens, UniProt O00321 1-342).
T10 sequence: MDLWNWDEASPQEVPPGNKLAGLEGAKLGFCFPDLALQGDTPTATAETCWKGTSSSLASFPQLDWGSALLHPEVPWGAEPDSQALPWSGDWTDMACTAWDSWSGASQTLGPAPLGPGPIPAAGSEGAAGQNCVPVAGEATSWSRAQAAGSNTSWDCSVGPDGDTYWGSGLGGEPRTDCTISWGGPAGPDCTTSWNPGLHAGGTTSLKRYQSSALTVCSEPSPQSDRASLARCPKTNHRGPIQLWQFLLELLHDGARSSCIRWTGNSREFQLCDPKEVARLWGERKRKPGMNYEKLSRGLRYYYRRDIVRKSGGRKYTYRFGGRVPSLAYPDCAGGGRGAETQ
The following applies: protein: recombinant; tags: N-terminal GST; dsDNA, one strand shown. Put shortly: as §1

Another test addresses T11, ELF3 (Homo sapiens, UniProt P78545 1-371).
T11 sequence: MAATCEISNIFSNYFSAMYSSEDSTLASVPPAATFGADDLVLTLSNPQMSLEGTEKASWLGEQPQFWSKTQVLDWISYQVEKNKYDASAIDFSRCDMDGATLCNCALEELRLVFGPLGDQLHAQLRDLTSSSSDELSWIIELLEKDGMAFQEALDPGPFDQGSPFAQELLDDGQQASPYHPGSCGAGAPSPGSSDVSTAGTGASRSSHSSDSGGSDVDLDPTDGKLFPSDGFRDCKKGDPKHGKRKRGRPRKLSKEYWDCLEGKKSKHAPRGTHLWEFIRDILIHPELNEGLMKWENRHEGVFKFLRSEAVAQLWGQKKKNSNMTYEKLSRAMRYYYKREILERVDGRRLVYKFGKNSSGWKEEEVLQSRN
To be noted: protein: recombinant; tags: N-terminal GST; dsDNA, one strand shown. Put shortly: as §1

The next test deals with CRX (Homo sapiens, UniProt O43186 1-299). The following applies: protein: recombinant; tags: N-terminal GST; dsDNA, one strand shown. Put shortly:
as §1

A further test deals with ETV1 (Homo sapiens, UniProt P50549 1-477). The following applies: protein: recombinant; tags: N-terminal GST; dsDNA, one strand shown. Put shortly: as §1
Chain of ETV1 (P50549 whole entry): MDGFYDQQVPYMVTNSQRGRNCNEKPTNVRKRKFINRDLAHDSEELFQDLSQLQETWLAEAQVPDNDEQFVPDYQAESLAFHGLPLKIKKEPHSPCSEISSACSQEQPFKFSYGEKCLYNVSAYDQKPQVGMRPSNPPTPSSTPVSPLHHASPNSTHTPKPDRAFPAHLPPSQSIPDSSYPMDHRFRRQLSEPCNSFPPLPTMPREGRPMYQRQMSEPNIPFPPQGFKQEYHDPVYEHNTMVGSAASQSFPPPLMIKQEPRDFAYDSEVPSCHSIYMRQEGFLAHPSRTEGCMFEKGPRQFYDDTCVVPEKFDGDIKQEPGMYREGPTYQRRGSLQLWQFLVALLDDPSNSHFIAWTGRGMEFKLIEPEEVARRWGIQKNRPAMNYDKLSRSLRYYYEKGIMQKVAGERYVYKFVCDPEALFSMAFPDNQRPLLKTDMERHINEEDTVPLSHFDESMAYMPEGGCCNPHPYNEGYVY

Chain of CRX (O43186 whole entry): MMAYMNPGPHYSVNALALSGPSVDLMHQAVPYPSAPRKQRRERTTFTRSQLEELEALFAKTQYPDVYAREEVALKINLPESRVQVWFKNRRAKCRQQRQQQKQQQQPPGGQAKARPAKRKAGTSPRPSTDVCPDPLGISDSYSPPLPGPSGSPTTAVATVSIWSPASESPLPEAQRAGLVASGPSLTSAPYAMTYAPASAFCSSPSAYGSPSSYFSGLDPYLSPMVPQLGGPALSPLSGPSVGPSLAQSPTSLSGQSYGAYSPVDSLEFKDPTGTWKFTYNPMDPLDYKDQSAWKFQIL
Chain of HSF1 (Q00613 whole entry): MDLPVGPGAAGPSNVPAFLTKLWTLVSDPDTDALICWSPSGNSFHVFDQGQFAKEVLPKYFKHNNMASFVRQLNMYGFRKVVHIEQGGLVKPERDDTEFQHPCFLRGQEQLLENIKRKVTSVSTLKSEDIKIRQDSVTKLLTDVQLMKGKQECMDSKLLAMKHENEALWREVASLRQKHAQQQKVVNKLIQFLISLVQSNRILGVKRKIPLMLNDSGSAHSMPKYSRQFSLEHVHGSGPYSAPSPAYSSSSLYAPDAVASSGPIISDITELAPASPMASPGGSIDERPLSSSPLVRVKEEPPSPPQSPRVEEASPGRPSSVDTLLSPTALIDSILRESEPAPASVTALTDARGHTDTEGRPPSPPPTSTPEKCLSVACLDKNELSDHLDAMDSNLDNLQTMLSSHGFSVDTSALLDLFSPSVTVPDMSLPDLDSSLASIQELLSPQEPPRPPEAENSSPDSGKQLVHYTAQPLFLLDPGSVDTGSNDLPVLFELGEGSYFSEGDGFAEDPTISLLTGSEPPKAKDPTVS

Turning to CTCGTA, the binding signal with FLI1 is 1.31 fold enrichment (6-mer frequency, TF over GST control); with ELK1 it was 1.37 fold enrichment (6-mer frequency, TF over GST control); in the test with GABPA it was 1.3 fold enrichment (6-mer frequency, TF over GST control); with ERG, 1.22 fold enrichment (6-mer frequency, TF over GST control); in the test with ELF1 it was 1.32 fold enrichment (6-mer frequency, TF over GST control); with EHF, 1.31 fold enrichment (6-mer frequency, TF over GST control). In addition, the binding signal was 1.39 fold enrichment (6-mer frequency, TF over GST control) with SPI1; 1.38 fold enrichment (6-mer frequency, TF over GST control) with SPIB; 1.36 fold enrichment (6-mer frequency, TF over GST control) with ELK3; 1.33 fold enrichment (6-mer frequency, TF over GST control) with FEV; 1.29 fold enrichment (6-mer frequency, TF over GST control) in the test with ETV5; 1.77 fold enrichment (6-mer frequency, TF over GST control) with HSF1. Further, the binding signal with SPIC is 1.25 fold enrichment (6-mer frequency, TF over GST control); with ELF4, 1.35 fold enrichment (6-mer frequency, TF over GST control); with ELK4, 1.16 fold enrichment (6-mer frequency, TF over GST control); with ETV2 it was 1.44 fold enrichment (6-mer frequency, TF over GST control); with ELF3, 1.39 fold enrichment (6-mer frequency, TF over GST control); in the test with CRX it was 1.38 fold enrichment (6-mer frequency, TF over GST control). The binding signal with ETV1 was 1.35 fold enrichment (6-mer frequency, TF over GST control).

For the origin of these results see paper PMC7862700, “An all-to-all approach to the identification of sequence-specific readers for epigenetic DNA modifications on cytosine”.
